ChEMBL document CHEMBL1201862, “PubChem BioAssay data set” (2004)
Among all 400,000 compounds or so, about 2,100 (0.53%) were called active. Not shown: some 14% with an inconclusive outcome. How the calls were made is not given here. What follows is part of a selection rich in actives, with near analogues and random picks from the rest.

These compounds were tested against Ataxin-2 (Homo sapiens) (UniProt Q99700) (assay: qHTS for Inhibitors of ATXN expression.).
Format: functional

Chain of Ataxin-2 (Homo sapiens) (Q99700 whole entry): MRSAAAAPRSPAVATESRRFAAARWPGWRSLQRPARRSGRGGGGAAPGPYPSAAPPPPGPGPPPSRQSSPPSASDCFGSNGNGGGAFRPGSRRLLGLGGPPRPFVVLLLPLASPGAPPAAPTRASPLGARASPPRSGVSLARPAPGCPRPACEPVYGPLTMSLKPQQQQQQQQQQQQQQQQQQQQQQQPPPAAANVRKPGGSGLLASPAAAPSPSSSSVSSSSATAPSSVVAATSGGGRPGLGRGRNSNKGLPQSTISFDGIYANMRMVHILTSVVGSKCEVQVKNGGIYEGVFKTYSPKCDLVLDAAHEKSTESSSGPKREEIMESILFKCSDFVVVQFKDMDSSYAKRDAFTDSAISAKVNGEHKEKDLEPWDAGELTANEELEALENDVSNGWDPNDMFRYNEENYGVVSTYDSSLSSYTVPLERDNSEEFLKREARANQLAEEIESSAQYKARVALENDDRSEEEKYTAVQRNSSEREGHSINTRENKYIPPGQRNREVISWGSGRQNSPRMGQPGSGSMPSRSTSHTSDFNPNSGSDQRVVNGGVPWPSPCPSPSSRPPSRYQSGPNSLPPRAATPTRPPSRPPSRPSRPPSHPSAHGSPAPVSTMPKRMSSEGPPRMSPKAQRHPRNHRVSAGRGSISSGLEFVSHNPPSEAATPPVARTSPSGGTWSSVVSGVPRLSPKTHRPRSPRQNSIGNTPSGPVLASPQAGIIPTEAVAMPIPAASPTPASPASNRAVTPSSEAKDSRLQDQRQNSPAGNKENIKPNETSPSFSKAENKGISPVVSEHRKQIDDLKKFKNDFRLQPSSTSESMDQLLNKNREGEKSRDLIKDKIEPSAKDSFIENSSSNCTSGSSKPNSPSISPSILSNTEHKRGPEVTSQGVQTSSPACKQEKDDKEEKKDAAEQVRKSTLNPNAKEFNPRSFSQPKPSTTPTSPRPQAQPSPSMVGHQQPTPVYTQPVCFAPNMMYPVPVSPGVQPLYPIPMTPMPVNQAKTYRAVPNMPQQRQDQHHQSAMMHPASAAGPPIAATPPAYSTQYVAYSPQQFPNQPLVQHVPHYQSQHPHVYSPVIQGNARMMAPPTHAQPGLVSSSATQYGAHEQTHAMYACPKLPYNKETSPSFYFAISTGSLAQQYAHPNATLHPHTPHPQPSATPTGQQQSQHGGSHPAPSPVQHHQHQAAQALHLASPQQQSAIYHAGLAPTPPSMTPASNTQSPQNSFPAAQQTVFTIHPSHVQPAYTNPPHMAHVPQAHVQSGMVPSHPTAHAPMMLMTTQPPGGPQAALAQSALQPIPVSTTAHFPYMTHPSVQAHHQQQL

SMILES | Potency
Cc1cc(N2CCN(C(=O)Oc3ccc([N+](=O)[O-])cc3)CC2)c2ccccc2n1 | 35.5 µM (active)
COc1ccc(C2=CC(c3ccccc3Cl)n3nc(-c4ccc(C)cc4)nc3N2)cc1 (centres undefined) | inactive
COc1ccc(C2C=C(c3ccccc3)Nc3nc(NS(=O)(=O)c4ccc(C)cc4)nn32)cc1 (centres undefined) | inactive
Cc1ccc(NC(=O)COC(=O)c2c[nH]c3ccccc23)cc1C | inactive
CC[C@H](CO)Oc1cc(NCc2ccc(Cl)c(Cl)c2)c2ncn(C(C)C)c2c1 | 35.5 µM (active)
COc1ccc(F)cc1S(=O)(=O)Nc1cccc(-c2ccc(N3CCCCCC3)nn2)c1 | 39.8 µM (active)
COc1ccc(CC(=O)Nc2ccc3nc(Nc4cccc(Cl)c4)cc(C)c3c2)cc1OC | inactive
Cc1nc(N/C(N)=N/C(=O)NC2CCCCC2)nc2ccccc12 | 20 µM (active)
CC(=O)Nc1ccc(S(=O)(=O)[N-]c2nc3ccccc3nc2-[n+]2ccc(NC(=O)c3ccc(F)cc3)cc2)cc1 | inactive
COc1ccc(CNc2cccc3[nH]c(C(F)(F)F)nc23)cc1OC | inactive
C#CCOCCOCCOCCNc1nc(N2CCN(C(=O)CCCCCCCCCCNC(=O)Cn3cc(C[C@@H](C)O)nn3)CC2)nc(N2CCN(C(=O)CCCCCCCCCCNC(=O)[C@@H]([C@H](C)CC)n3cc(CCCCCN)nn3)CC2)n1 | 20 µM (active)
O=C(CCl)N1N=C(c2ccco2)CC1c1cccs1 (centres undefined) | 17.8 µM (active)
Nc1nc(O)c(NC=O)c(Nc2ccc(Cl)cc2)n1 | inactive
Cc1cccc(NC(=O)CN(C)C(=O)Cc2ccc(-c3ccccc3)cc2)c1C | inactive
Cc1c(CC(=O)NCC(=O)O)c(=O)oc2cc3oc4c(c3cc12)CCCC4 | inactive
O=c1c2ccccc2nc(-c2ccccc2)n1O | inactive
COc1ccc(-c2c3c(nc4sc(C(=O)Nc5ccccc5)c(N)c24)CCC3)cc1 | inactive
O=C(O)/C=C\C(=O)Nc1ccc(OC(F)F)cc1 | inactive
CCc1c(C)c(C#N)c2nc3ccccc3n2c1S | inactive
Cc1ccc(OCCn2cc(/C=N/NC(=O)c3ccncc3)c3ccccc32)cc1 | inactive
CCOC(=O)N1CCN(Cc2nc3ccc([N+](=O)[O-])cc3c(=O)n2-c2cccc(OC)c2)CC1 | inactive
CCOc1cc(/C=C(\C#N)c2nc(-c3cccs3)c(NC(C)=O)s2)ccc1O | inactive
NC[C@@H]1O[C@H](C23CC4CC(CC(C4)C2)C3)Cc2c1ccc(O)c2O | 31.6 µM (active)
c1ccc(COc2ncnc3c2ncn3CCCNC2CCN(Cc3ccccc3)CC2)cc1 | 39.8 µM (active)

SMILES | Potency
Nc1cccc2c1C(=O)N(Cc1nnc(-c3ccccc3Br)o1)C2=O | inactive
C=CCOc1ccccc1CN(C(=O)CCl)c1ccc2c(c1)OCO2 | 39.8 µM (active)
CN(O)C(=S)c1ccccc1 | 8.91 µM (active)
CC(C)C[C@H](NC(=O)c1[nH]cnc1C(=O)N1CCN(C(=O)OC(C)(C)C)CC1)C(=O)OCc1ccccc1 | 35.5 µM (active)
CCN(C(=O)COC(=O)C1CCC(C(C)(C)C)CC1)c1c(N)n(Cc2ccccc2)c(=O)[nH]c1=O (centres undefined) | 22.4 µM (active)
CC(C)(C)CC(C)(C)NCC(O)COCCOc1ccc(Br)cc1 (centres undefined) | 39.8 µM (active)
Cc1cccn2c(=O)c3cc(C#N)/c(=N\C(=O)c4ccccc4)n(Cc4ccco4)c3nc12 | inactive
COc1ccccc1C(=O)Nc1nc2n(n1)C(c1ccc(F)cc1)C=C(c1ccc(Cl)cc1)N2 (centres undefined) | inactive
CCCCC(=O)NC(c1ccco1)c1cc(Cl)c2cccnc2c1O (centres undefined) | inactive
O=S(=O)(c1ccc2ccccc2c1)N1CCc2ccccc21 | inactive
O=C(NCCCN1CCCCC1)c1[nH]c2ccccc2c1Sc1ccc(Cl)cc1 | 39.8 µM (active)
O=C(COc1ccc(F)cc1Cl)NC1CCCCCC1 | inactive
Cc1cc(C(=O)O)ccc1-c1ccc(/C=C2\NC(=O)N(Cc3ccccc3Cl)C2=O)o1 | inactive
COc1ccc(NC(=O)NS(=O)(=O)c2ccc(C)cc2)cn1 | inactive
COC(=O)c1c(-c2ccc(N(C)C)cc2)sc2ccc(OC)cc12 | inactive
COc1ccc(C(=O)/C=C2\Sc3ccccc3N2C)cc1 | inactive
O=C(Nc1nnc(-c2ccccc2)o1)c1ccc(Cl)cc1 | 39.8 µM (active)
CC1(C)C/C(=N\NC(=S)Nc2ccccc2F)c2cc(O)ccc2O1 | inactive
O=C(/C=C\Nc1ccccc1Br)c1ccc2c(c1)OCO2 | inactive
CC1=CC(=O)C=C(C)C1=NOC(=O)/C=C\c1ccccc1 | inactive
O=C(CCCN1C(=O)/C(=C/c2ccccc2OC(F)F)SC1=S)Nc1cccnc1 | 20 µM (active)
Nc1c(C(=O)NCc2ccc(Cl)cc2)sc2nc3c(c(C(F)(F)F)c12)CCC3 | inactive
CCOC(=O)c1cc2c(=O)n3ccccc3nc2n(Cc2ccco2)/c1=N/C(=O)c1ccccc1OC | inactive
Cc1cc(C)c(C#N)c(SCC(=O)c2ccccc2)n1 | inactive

SMILES | Potency
O=C(Nc1nccs1)c1cccnc1O | inactive
COc1ccc(CCNC(=O)Cc2c(C)c3ccc(O)c(C)c3oc2=O)cc1OC | inactive
Cc1cccc2c(SCC(N)=O)nc(-c3ccccc3)nc12 | inactive
CC[n+]1c(/C=C2/C=C(C)CC(C)(C)C2)sc2ccc(OC)cc21 | 39.8 µM (active)
COc1cccc(-c2c(C#N)c(O)nc3c2-c2ccc(OC)cc2CC3)c1 | inactive
O=C(CN1C(=O)NC2(CCc3ccccc32)C1=O)Nc1ccc(Br)cc1F (centres undefined) | inactive
Cc1occc1-c1nnc(SCC(=O)NC2CCCCC2)o1 | inactive
Cc1ccc2[nH]c(SCC(=O)c3ccc(O)cc3O)nc2c1 | inactive
Cn1c(=O)[nH]c(=O)c2c1nc(N1CCCCCC1)n2Cc1cccc2ccccc12 | 44.7 µM (active)
Cc1nnsc1C(=O)NNC(=O)Nc1ccccc1 | inactive
Cc1cccn2c(=O)c3cc(C(=O)NC(C)c4ccccc4)c(=N)n(CCOCCO)c3nc12 (centres undefined) | inactive
COc1ccc2nc(S)cc(C)c2c1 | inactive
CCOC(=O)c1c(NC(=O)c2ccccc2Cl)sc2c1CCc1ccccc1-2 | inactive
COCCCNC(=O)c1c(N)n(-c2ccccc2)c2nc3ccccc3nc12 | inactive
COc1ccc(/C=N/Nc2cc(C)nc3ccc(OC)cc23)c(OC)c1 | inactive
COc1ccc(-c2nc3ncccn3c2Nc2ccccc2)cc1 | inactive
CNC(=O)c1cc2c(=O)n3cccc(C)c3nc2n(C(C)C)c1=N | inactive
CCOC(=O)c1cc2c(OC)c(OC)ccc2c2ncc(C#N)c(O)c12 | inactive
COc1ccc(N2CC(C(=O)N[C@@H](C)C(=O)NCc3ccccc3OC)CC2=O)cc1 (some centres undefined) | inactive
COc1ccc(Cl)cc1NC(=O)CN(C)C1CCS(=O)(=O)C1 (centres undefined) | inactive
CCOc1cc(CNCCO)cc(Br)c1OCc1ccc(Cl)cc1Cl | 39.8 µM (active)
O=C(/C=C/c1cn(CC(O)CN2CCc3ccccc32)c2ccccc12)c1ccc(Br)cc1 (centres undefined) | inactive
NCCNc1ccc(C(=O)N2c3ccccc3Sc3ccccc32)cc1[N+](=O)[O-] | 14.1 µM (active)
CCN1CCN(C(c2cccs2)C(C)NC(=O)C(C)C)CC1 (centres undefined) | inactive

SMILES | Potency
COc1cccc(C(=O)C(C#N)=C(SC)SC)c1 | 14.1 µM (active)
CCOC(=O)C[n+]1ccc2c([nH]c3ccccc32)c1C | inactive
COC(=O)c1scc(C)c1NC(=O)c1ccc(Cl)cc1 | inactive
Brc1ccccc1C1CC(c2ccccc2)=Nc2ccccc2N1 (centres undefined) | inactive
O=S(=O)(c1ccc(S)nc1)N1CCCCC1 | inactive
CCc1nnc(N/C=C2/C(=O)N(c3ccc(Cl)cn3)C(=O)c3ccccc32)s1 | inactive
COC(=O)c1c(NC(=O)c2ccc(S(=O)(=O)N3CC(C)OC(C)C3)cc2)sc2c1CCN(C)C2 (centres undefined) | inactive
Cc1ccc(SCc2c(C(=O)N/N=C/c3ccoc3)nnn2-c2nonc2N)cc1 | inactive
CC(C)(C)c1cc(C(=O)NNc2cccc(Cl)c2)n(Cc2ccccc2)n1 | inactive
CN(CCC#N)C(=O)COC(=O)c1c2c(nc3ccccc13)/C(=C/c1ccco1)CC2 | inactive
C=C(C(=O)c1ccccc1)C(c1ccccc1)C(C)C(=O)c1ccccc1 (centres undefined) | 31.6 µM (active)
O=C(Cn1ncc(Cl)c(Cl)c1=O)N1CCOCC1 | 39.8 µM (active)
Cc1cc(C)c(CN2CCN(CCCn3cnc(C(=O)Nc4ccc(C)c(C)c4)n3)CC2)c(C)c1 | 35.5 µM (active)
COc1ccc(C2CC(c3ccncc3)=NN2c2ccc(S(N)(=O)=O)cc2)cc1 (centres undefined) | inactive
CCN1C(=O)c2cccc3c(S(=O)(=O)N(C)C)ccc1c23 | inactive
O=c1c2ccccc2c(-c2ccc(F)cc2)nn1-c1ccc(C(F)(F)F)cc1 | inactive
COc1ccc(Cl)cc1-c1n[nH]c(SCC(=O)NC2CC2)n1 | inactive
CNC(=O)c1ccc(-c2sc3nc(N4CCOCC4)c4c(c3c2N)CCCC4)o1 | inactive
Brc1ccccc1OCCCN1CCCC1 | inactive
C#Cc1cccc(Nc2nc(NC(C)C)nc3ccsc23)c1 | 28.2 µM (active)
O=c1nc2n(CCO)c3ccccc3cc-2c(=O)[nH]1 | inactive
Cc1ccc2c(N)c(C(=O)c3ccccc3)sc2n1 | inactive
